ADAM10 inh = ADAM10 inhibition, QFRET primary screen; recombinant ADAM10, EDANS/DABCYL FRET peptide cleavage, 3 h; AID 720582; O14672; 370,000 compounds, 0.62% hits; inhibition, % at 7 µM;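 active means inhibition above a per-campaign cutoff equal to the mean of compounds falling between control-based bounds plus 3 SD, cut at about 20% in these data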;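 further: 0% = DMSO wells while the 100% control is not disclosed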
CendR NRP1 mod = alters CendR peptide binding to human NRP-1 | inhibition, % at 25 µM | FAM-RPARPAR peptide binding to NRP-1, fluorescence polarization | O14786 | AID 602438 | 360,000 compounds, 0.85% hits;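 active means inhibition or corrected inhibition above about 18%, plus a signal ratio from 0.5 to 1.5, limit read from the data, passing the limit was not always enough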
Target sequence (O14786 whole entry, looked up): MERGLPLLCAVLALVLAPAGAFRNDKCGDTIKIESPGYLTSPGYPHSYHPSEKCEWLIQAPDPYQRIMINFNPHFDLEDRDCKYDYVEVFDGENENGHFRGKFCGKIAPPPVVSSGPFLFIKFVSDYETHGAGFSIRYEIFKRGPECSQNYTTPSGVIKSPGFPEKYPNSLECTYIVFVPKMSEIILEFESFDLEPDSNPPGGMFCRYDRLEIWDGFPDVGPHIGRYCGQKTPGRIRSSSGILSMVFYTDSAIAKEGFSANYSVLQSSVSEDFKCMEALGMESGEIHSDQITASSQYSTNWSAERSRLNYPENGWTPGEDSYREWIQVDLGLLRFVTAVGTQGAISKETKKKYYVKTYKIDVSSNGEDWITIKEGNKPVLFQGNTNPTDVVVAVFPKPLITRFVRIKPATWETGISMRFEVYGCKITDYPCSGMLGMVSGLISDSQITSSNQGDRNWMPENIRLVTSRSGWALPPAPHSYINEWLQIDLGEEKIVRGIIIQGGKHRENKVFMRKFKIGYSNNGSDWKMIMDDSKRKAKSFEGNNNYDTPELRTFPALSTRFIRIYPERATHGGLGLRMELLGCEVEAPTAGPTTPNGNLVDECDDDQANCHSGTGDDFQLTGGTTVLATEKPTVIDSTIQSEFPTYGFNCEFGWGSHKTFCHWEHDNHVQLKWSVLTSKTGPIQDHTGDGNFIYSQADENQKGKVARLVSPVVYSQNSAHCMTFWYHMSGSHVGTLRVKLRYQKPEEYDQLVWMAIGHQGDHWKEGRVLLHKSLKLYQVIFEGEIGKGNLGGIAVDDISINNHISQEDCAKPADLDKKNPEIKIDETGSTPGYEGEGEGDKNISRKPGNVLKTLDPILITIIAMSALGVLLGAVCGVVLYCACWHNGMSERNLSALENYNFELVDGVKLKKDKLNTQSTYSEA
ADAM17 inh = inhibits human ADAM17. recombinant ADAM17, EDANS/DABCYL FRET peptide cleavage. inhibition, % at 6.95 µM. 370,000 compounds, 0.83% hits;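 active means inhibition above the mean of compounds lying between control limits plus 3 SD, set per campaign, cut at about 8.5% in these data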;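 further: 0% = DMSO-only wells as the low control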
APOBEC3G inh = APOBEC3G (human) deaminase inhibition; AID 493012; inhibition, % at 20 µM; 330,000 compounds, 0.28% hits; recombinant A3G, ssDNA deamination FAM/TAMRA fluorescence; Q9HC16;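 active means inhibition of at least 40% at 20 µM, with no more than 30% in the related APOBEC3A deaminase screen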;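 further: plate controls were DMSO wells with A3G for no effect and wells lacking A3G enzyme for full effect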
APOBEC3A inh = inhibitors of human APOBEC3A DNA deaminase | recombinant A3A, FAM/TAMRA ssDNA deamination fluorescence | inhibition, % at 20 µM | P31941 | 330,000 compounds, 0.41% hits | AID 493011;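 active means at least 40% inhibition at 20 µM here, with at most 30% in a related deaminase screen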;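 further: plate controls were A3A with DMSO for no effect and wells lacking A3A enzyme for full effect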
ADAM10 ctr = ADAM10 inhibition, counter-screen for ADAM17 exosite hits. inhibition, % at 6.95 µM. recombinant ADAM10, EDANS/DABCYL FRET peptide cleavage, 3 h. shares compounds with ADAM17 inh. 2,900 compounds, 47% hits;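 active means mean inhibition over the triplicate runs exceeds the activity threshold set in the earlier primary screen, cut at about 20% in these data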;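 further: 0% = DMSO wells and 100% = marimastat wells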
ADAM17 confirm = human ADAM17 inhibition, confirmation; shares compounds with ADAM17 inh; AID 743257; inhibition, % at 6.95 µM; recombinant ADAM17, EDANS/DABCYL QFRET peptide cleavage; 2,900 compounds, 65% hits;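 active means mean inhibition across replicates above the hit cutoff set in the primary screen, cut at about 8.5% in these data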;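 further: 0% = DMSO wells and 100% = marimastat wells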
Starred values were filed as active, the others as inactive. Shown are actives, neighbours in structure and some others; about 2.4% of the full set was active somewhere.

How did CCCCOc1cc(C)nc(NCc2ccccc2)n1 do in these assays?
ADAM10 inh: 13.9; CendR NRP1 mod: 8.7; ADAM17 inh: 11.2*; APOBEC3G inh: 9.8; APOBEC3A inh: 3.8; ADAM10 ctr: 16.2; ADAM17 confirm: 8.4

What do the screens show for `Cc1ccc(C)c(OCCC(=O)Nc2cccc(S(=O)(=O)N3CCCCC3)c2)c1`?
ADAM10 inh: 18.4; CendR NRP1 mod: 13.2; ADAM17 inh: 9.3*; APOBEC3G inh: -9.1; APOBEC3A inh: -3.1; ADAM10 ctr: 40.1*; ADAM17 confirm: 21.1*

How did Cc1cccc(NC(=O)CSc2nnc(SCc3ccc(Cl)cc3)s2)c1 do in these assays?
ADAM10 inh: 11.8; ADAM17 inh: 8.8*; ADAM10 ctr: 14.9; ADAM17 confirm: 11.7*

What do the screens show for `COC(=O)c1cc2c(c3c4cc(OC)ccc4n(S(=O)(=O)c4cccc(C)c4)c13)C(=O)N(Cc1ccc(C(F)(F)F)cc1)C2`?
ADAM10 inh: -9.4; ADAM17 inh: -2.1

How did C(=N\Nc1nc(Nc2ccccc2)nc(N2CCOCC2)n1)/c1c[nH]c2ccccc12 do in these assays?
ADAM10 inh: 17.0; ADAM17 inh: 9.2*; APOBEC3G inh: -5.3; APOBEC3A inh: -4.2; ADAM10 ctr: 17.3; ADAM17 confirm: 10.9*

How did CCC(=O)N1CC2(CC(c3cccc(NC(=O)COc4ccc(Cl)cc4)c3)=NO2)C[C@@H]1C(N)=O (some centres undefined) do in these assays?
APOBEC3G inh: -6.7; APOBEC3A inh: -2.9

How did COc1ccc(-c2cc(-c3nnc(SCC(=O)Nc4cccc(Cl)c4C)n3N)[nH]n2)cc1 do in these assays?
ADAM10 inh: -7.8; ADAM17 inh: 1.9

What do the screens show for `OC(c1ccccc1)(c1nc(-c2cc(F)cc(F)c2)cs1)C(F)(F)F` (centres undefined)?
ADAM10 inh: 17.3; CendR NRP1 mod: -13.0; ADAM17 inh: 9.5*; ADAM10 ctr: 39.9*; ADAM17 confirm: 17.8*

Results for Cc1cc(C)c(NC(=O)COC(=O)c2cccc3c2C(=O)c2ccccc2C3=O)c(C)c1 ?
ADAM10 inh: 3.9; CendR NRP1 mod: -5.2; ADAM17 inh: -1.3; APOBEC3G inh: -2.1; APOBEC3A inh: 0.5

What do the screens show for `Cc1cccc(NC(=O)c2nc[nH]c2C(=O)N[C@@H](CC(C)C)C(=O)OC(C)(C)C)c1`?
ADAM10 inh: 18.8; CendR NRP1 mod: 5.6; ADAM17 inh: 10.6*; APOBEC3G inh: -1.9; APOBEC3A inh: 0.7; ADAM10 ctr: 30.3*; ADAM17 confirm: 15.6*

Results for S=c1[nH]nc(C2CCCCC2)n1/N=C/C=C/c1ccccc1 ?
ADAM10 inh: 16.9; CendR NRP1 mod: 7.4; ADAM17 inh: 9.2*; APOBEC3G inh: 3.3; APOBEC3A inh: 0.9; ADAM10 ctr: 19.4; ADAM17 confirm: 11.1*

How did O=C(Nc1nn(Cc2ccc(Cl)cc2)cc1Br)c1ccc(COc2ccccc2Cl)o1 do in these assays?
ADAM10 inh: 17.3; CendR NRP1 mod: 5.6; ADAM17 inh: 10.1*; APOBEC3G inh: -0.8; APOBEC3A inh: -5.7; ADAM10 ctr: 33.1*; ADAM17 confirm: 18.1*

What do the screens show for `Cc1ccc(Nc2nc(Nc3ccc(C)cc3)nc(SC3=NCCS3)n2)cc1`?
ADAM10 inh: 14.5; CendR NRP1 mod: 6.3; ADAM17 inh: 9.8*; APOBEC3G inh: -2.1; APOBEC3A inh: 10.5; ADAM10 ctr: 20.4*; ADAM17 confirm: 11.8*

What do the screens show for `CCOC(=O)c1c(NC(=O)C2CCCO2)sc(C)c1C` (centres undefined)?
ADAM10 inh: -8.8; CendR NRP1 mod: 1.3; ADAM17 inh: -6.5; APOBEC3G inh: -3.5; APOBEC3A inh: 0.0

How did Nc1ccn([C@@H]2O[C@H](C(=O)N[C@H](Cc3ccccc3)C(=O)N[C@H]3CCCCNC3=O)[C@@H](O)[C@H]2O)c(=O)n1 do in these assays?
ADAM10 inh: 1.1; ADAM17 inh: -1.4

How did Cc1ccc(Cn2c(=O)c3c(nc4n3CCCN4Cc3ccccc3)n(C)c2=O)cc1 do in these assays?
ADAM10 inh: 5.9; CendR NRP1 mod: 2.4; ADAM17 inh: 10.4*; APOBEC3G inh: -7.4; APOBEC3A inh: -5.2; ADAM10 ctr: 15.2; ADAM17 confirm: 5.0

How did Cc1ccc(OCC(=O)Nc2cccc(S(=O)(=O)N3CCCCC3)c2)c([N+](=O)[O-])n1 do in these assays?
ADAM10 inh: 1.9; CendR NRP1 mod: -1.0; ADAM17 inh: 1.6; APOBEC3G inh: -10.7; APOBEC3A inh: -3.0

What do the screens show for `Cc1ccc(C(=O)NCCNc2ccc([N+](=O)[O-])cc2C(F)(F)F)cc1`?
ADAM10 inh: 14.5; CendR NRP1 mod: 11.2; ADAM17 inh: 8.8*; APOBEC3G inh: -9.5; APOBEC3A inh: -2.5; ADAM10 ctr: 20.1*; ADAM17 confirm: 12.1*

Results for OCC1(Cc2cccc(Cl)c2)CCCN(Cc2sc(N3CCCC3)nc2Cl)C1 (centres undefined) ?
ADAM10 inh: 13.0; CendR NRP1 mod: -6.9; ADAM17 inh: 10.2*; APOBEC3G inh: 1.7; APOBEC3A inh: -1.0; ADAM10 ctr: 17.1; ADAM17 confirm: 9.7*

Results for Cc1cccc(C)c1NC(=O)C1(C)CSCC(=O)N1CCc1c[nH]c2ccccc12 (centres undefined) ?
ADAM10 inh: -4.8; CendR NRP1 mod: -2.7; ADAM17 inh: 10.9*; ADAM10 ctr: 0.6; ADAM17 confirm: 3.8

Results for CC(=O)C1=CCN(C)CC1 ?
ADAM10 inh: -9.2; ADAM17 inh: -2.3

What do the screens show for `CCOC(=O)[C@]12CCCCC/C=C\1N(Cc1ccc(OC)cc1)C(=O)[C@H]2CC(=O)NCC12CC3CC(CC(C3)C1)C2`?
ADAM10 inh: 8.1; ADAM17 inh: 2.7

Results for COC(=O)[C@]12CCCCC=C1N(Cc1ccc3c(c1)OCO3)C(=O)[C@H](CC(=O)NCc1cccc3ccccc13)C2 ?
ADAM10 inh: 19.0; CendR NRP1 mod: -3.0; ADAM17 inh: 8.9*; ADAM10 ctr: 33.3*; ADAM17 confirm: 22.3*

What do the screens show for `CC(=O)CC[C@H]1CC[C@]2(CCCN(C(=O)c3ccccc3)C2)O1`?
ADAM10 inh: 2.0; ADAM17 inh: 1.5

How did CC(C)c1ccc(NC(=O)OC2CCC23CCC(c2ccccc2)CC3)cc1 (centres undefined) do in these assays?
ADAM10 inh: -5.8; ADAM17 inh: -5.0

Results for CN1CCCCC(NC(=O)c2cccc(F)c2)C1=O (centres undefined) ?
ADAM10 inh: -11.6; ADAM17 inh: -3.4
